# Measured values taken from PubChem BioAssay (NCI).
# This is part of a sample that, as a whole, favours compounds with a hit. Of some 83,000 tested, about 20% had one in any assay.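 How to read the values: 0–100, growth inhibition (40 = 60% inhibited); 0, no net growth; -100 to 0, cell death (-40 = 40% of starting cells died; -100 = all dead).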 Active and inactive are the calls of the source.
# Tested on: LOX IMVI melanoma
# Test: NCI-60 one-dose screen, 48 h (100 = growth as untreated, 0 = no growth, -100 = all killed)
# Settings: 10 µM unless noted
# Description: Growth inhibition of the LOX IMVI human tumor cell line is measured as a screen for anti-cancer activity. Cells are grown in 96 well plates and exposed to the test compound for 48 hours. Compounds are tested at a single concentration, which is 10^-5 M for most compounds. The reported endpoint is percent growth (GI% or GIPRCNT), where numbers from 0 - 100% represent growth inhibition, and numbers from -100% - 0 represent cell death. For example, a value of 40 represents 60% growth inhibition. A value of 0 means no net growth occurred over the course of the experiment. A value of -40 indicates 40% of cells at the beginning of the experiment died by the end of the experiment. A value of -100 means all cells are dead at the end of the experiment.
# NCI-60 Human Tumor Cell Lines Screen was performed using the standard one-dose NCI protocol, which is described in more detail at https://dtp.cancer.gov/discovery_development/nci-60/default.htm.
# Compounds with GIPRCNT values below 10 were considered active. Activity score was based on GIPRCNT using the following formula: […]
# Score is 0 for GIPRCNT values of 100 or above, 50 for GIPRCNT values of 0, and 100 for GIPRCNT values of -100.
row,Compound,growth
1,CN1C(=O)N(C)C2C1NN=c1s/c(=C\c3ccccc3F)c(=O)n12 (stereo not given),20.6% (inactive)
2,C#CC(F)(F)[C@]1(O)CCC2C3CCC4=CC(=O)CCC4=C3[C@@H](c3ccc(N(C)C)cc3)C[C@@]21C (stereo not given in full),96.2% (inactive)
3,CCOC(=O)c1cnc2sc(-c3ccc(OC)cc3)nc2c1Cl,86.8% (inactive)
4,O=S(=O)(c1ccc(NCSc2nc3ccccc3s2)cc1)c1ccc(NCSc2nc3ccccc3s2)cc1,91.1% (inactive)
5,COc1cccc(/C=C/C(=O)/C=C(/C=C/c2cccc(OC)c2OC)OB(F)F)c1OC,18.2% (inactive)
6,Cn1cc(-c2ccc3occ(-c4cccc(-c5ccncc5)c4)c3n2)cn1,14.9% (inactive)
7,CCCc1cc(CCC)n2nc(N)nc2n1,105% (inactive)
8,Cn1ccnc1C(=O)/C=C/c1ccc(CC(=O)Nc2cc(F)c(F)c(F)c2)cc1,-3.99% (active)
9,COc1cc2cc(Oc3ccc(NC(=O)Nc4ccc(Cl)c(Cl)c4)cc3)c(C)nc2cc1OCCN1CCCCC1,99.1% (inactive)
10,CNC(=O)c1cc(Oc2ccc3nc(NC(=O)c4cc(C(F)(F)F)cc(C(F)(F)F)c4)sc3c2)ccn1,27.4% (inactive)
11,COc1ccc(NC(=O)c2ccc(NC3=C(c4ccc(Cl)cc4)C(=O)NC3=O)cc2)cc1,87.7% (inactive)
12,CN(C)CCOc1nc2c3cc([N+](=O)[O-])ccc3nn2c2ccccc12,20.2% (inactive)
13,C#CCOc1cc(/C=N/Nc2nc(-c3ccc(OC)cc3)cs2)ccc1O,90.9% (inactive)
14,C=CCn1c(SCC(=O)Nc2ccc(C(=O)/C=C/c3cc(OC)c(OC)c(OC)c3)cc2)nnc1-c1cc(-c2ccc(S(N)(=O)=O)cc2)nc2ccccc12,73% (inactive)
15,COc1cc2c(c(OC)c1OC)CCC(c1cccc(C(=O)Nc3ccccc3Br)c1)O2 (stereo not given),90.2% (inactive)
16,COc1cc(NC(=O)c2cncnc2Nc2ccc3c(ccn3Cc3cccc(F)c3)c2)cc(OC)c1,40.3% (inactive)
17,CS(=O)(=O)Nc1cc(-c2ccc3ncnc(Nc4cccc(Cl)c4)c3c2)cnc1Cl,-35.5% (active)
18,COC(=O)c1nc(-c2ccccc2)oc1S(=O)(=O)NCC(c1ccc(Cl)cc1)N1CCCCC1 (stereo not given),43.9% (inactive)
19,CCCCCCCC/C=C\CCCCCCCCOc1ccc(CC(=O)NCC[N+]2(C)CCCC2)cc1,72.8% (inactive)
20,C=C1C(=O)O[C@H]2[C@H]1CC/C(CNC(=O)/C=C/c1cc(OC)c(OC)c(OC)c1)=C\CC[C@@]1(C)O[C@@H]21,-88% (active)

row,Compound,growth
1,C#C[C@]1(O)CC[C@H]2[C@@H]3CC=C4c5sc(-c6cccc(C)c6)nc5CC[C@]4(C)[C@H]3CC[C@@]21C,55% (inactive)
2,C#CCOc1cccc(Nc2c(Cl)c(CCl)nc3ccc(Oc4ccccc4)cc23)c1,-34.1% (active)
3,CCCCC1=C(Br)C(=O)c2ncccc2C1=O,94.6% (inactive)
4,O=C1C=CC2(O)OC(c3ccccc3)CC(=O)C2=C1O (stereo not given),77% (inactive)
5,O=C(Nc1ccc2[nH]ncc2c1)c1csc(Nc2ccccc2)n1,40.8% (inactive)
6,Cc1ccc(S(=O)(=O)N(CCC(=O)O)c2ccccc2)cc1,97.3% (inactive)
7,CC1=NC(=S)NC(c2ccccc2)/C1=C1/CC(c2ccccc2O)NN1 (stereo not given),101% (inactive)
8,Nc1cc(-c2ccc(Cl)cc2)nn1-c1nc(-c2ccc(Br)cc2)cs1,102% (inactive)
9,O=C(O)c1nn(-c2ccc(Cl)cc2)nc1N1CCCC1,93.6% (inactive)
10,C=CCNc1ccc2c3c(cccc13)C(=O)N(CC=C)C2=O,92% (inactive)
11,COc1ccc(-n2c(=O)n(-c3ccc(-c4nc5ccc(F)cc5s4)cc3)c(=O)c3cccnc32)cc1,99.5% (inactive)
12,Oc1c(Cl)cc(Cl)c2ccc(CN3CCNCC3)nc12,45.3% (inactive)
13,Cc1ccc(-c2nn(CC(=O)N3CCOCC3)c(N)c2C#N)cc1,100% (inactive)
14,O=C1Nc2ccccc2/C1=C/c1cccn1CCCCCCn1c2ccccc2c(=O)c2ccccc21,91.2% (inactive)
15,COC(=O)c1c(C)nc(C)c2c1C(=O)C(Br)=C(NCCN1CCOCC1)C2=O,82.8% (inactive)
16,CCOC(=O)c1c(C)nc2c(c1N)C(=O)C(=O)N2CCc1ccc(OC)c(OC)c1,76.9% (inactive)
17,O=c1[nH]c(CN2CCN(c3ccccc3)CC2)nc2c(Br)cc(Br)cc12,99.7% (inactive)
18,Cc1ccc(C2(C)NC(=O)N(CC(=O)Nc3cccc(C)c3)C2=O)cc1 (stereo not given),96.3% (inactive)
19,COc1ccc(-c2ccc(-c3ccc(C(=N)N)nc3)s2)cc1,-89% (active)
20,C#Cc1cccc(Nc2nc(Cl)nc3cc(NC(=O)CCl)ccc23)c1,-77.3% (active)
